According to PubChem BioAssay (Tox21):
Results filed as inconclusive are left out. Where a call stands in place of a potency, no number is given. Active and inactive are the calls of the source. The call rests on the fitted dose curve; in most records, active means well fitted curve in the direction sought with a large enough effect in the repeat runs; inconclusive means weak or mixed curves; inactive means no such curve, though single readings can be large; an effect the other way counts as inactive or inconclusive.

Test: qHTS assay to identify small molecule antagonists of the glucocorticoid receptor (GR) signaling pathway - cell viability counter screen (AID 720693); further: nearly all actives have a fitted effect of over 55% in size
Conditions: GR-bla HeLa viability, CellTiter-Glo luminescence, 18 h, with 5 nM dexamethasone present; series mostly up to 58.5 µM

Row | Structure (SMILES) | Potency
1 | O=C1C(Cl)C(CCl)CN1c1cccc(C(F)(F)F)c1 (stereo not drawn) | inactive
2 | NCCCNCCCN | inactive
3 | OCCCBr | inactive
4 | CC(C)=CCOc1c2occc2cc2ccc(=O)oc12 | inactive
5 | CCOP(=S)(OCC)Oc1nc(Cl)c(Cl)cc1Cl | inactive
6 | Nc1ccc([N+](=O)[O-])cc1[N+](=O)[O-] | inactive
7 | CC(C)O.CC(C)O.OCCN(CCO)CCO.OCCN(CCO)CCO.[Ti] | inactive
8 | Cc1c(F)c(F)c(COC(=O)C2C(/C=C(\Cl)C(F)(F)F)C2(C)C)c(F)c1F (stereo not drawn) | inactive
9 | c1ccoc1 | inactive
10 | Cc1ccccc1CCl | inactive
11 | CO[C@@H]1[C@H](OC(=O)NC(=O)CCl)CC[C@]2(CO2)[C@H]1[C@@]1(C)O[C@@H]1CC=C(C)C | inactive
12 | COc1cc(Cl)c(OC)cc1Cl | inactive
13 | CCCCCCCCCC(=O)O[C@H]1CC[C@H]2[C@@H]3CCC4=CC(=O)CC[C@@H]4[C@H]3CC[C@]12C | inactive
14 | O=C(O)c1ccccc1C(=O)Nc1cccc2ccccc12 | inactive
15 | C=CCCl | inactive
16 | Brc1ccc(Oc2ccccc2)cc1 | inactive
17 | CCOP(=S)(Oc1ccc([N+](=O)[O-])cc1)c1ccccc1 (stereo not drawn) | inactive

Row | Structure (SMILES) | Potency
18 | O=C(CBr)c1ccccc1 | inactive
19 | CCCN(CCC)c1c([N+](=O)[O-])cc(S(C)(=O)=O)cc1[N+](=O)[O-] | inactive
20 | CC(C)N(CCC(C(N)=O)(c1ccccc1)c1ccccn1)C(C)C (stereo not drawn) | inactive
21 | Cc1cc(=O)[nH]o1 | inactive
22 | N#C/C(N)=C(/N)C#N | inactive
23 | CCOC(=O)C(Cl)C(C)=O (stereo not drawn) | inactive
24 | CC(C)(CCl)C(=O)Cl | inactive
25 | C=CC(=O)OCCCCO | inactive
26 | CCOC(=O)COc1cc(-c2nn(C)c(OC(F)F)c2Cl)c(F)cc1Cl | inactive
27 | COC(N)=O | inactive
28 | CCc1ccc(C(=O)NN(C(=O)c2cc(C)cc(C)c2)C(C)(C)C)cc1 | inactive
29 | CCCCNP(N)(N)=S | inactive
30 | Nc1ccc(N=Nc2ccc(-c3ccc(N=Nc4c(S(=O)(=O)O)cc5cc(S(=O)(=O)O)c(N=Nc6ccccc6)c(O)c5c4N)cc3)cc2)c(N)c1 | inactive
31 | CCOS(C)(=O)=O | inactive
32 | NNC(=O)c1cccnc1 | inactive
33 | O=NN1CCNCC1 | inactive
34 | CC(=O)[C@H]1CC[C@H]2[C@@H]3CC[C@H]4C[C@](C)(O)CC[C@]4(C)[C@H]3CC[C@]12C | inactive

Test: qHTS assay for identifying genotoxic compounds that show differential cytotoxicity against isogenic chicken DT40 cell lines with known DNA damage response pathways - wild type cell line (AID 743012); further: nearly all actives have a fitted effect of over 60% in size; further: potency means the concentration at half of the fitted maximal effect
Conditions: DT40 wild type chicken cells viability, CellTiter-Glo, 40 h; series mostly up to 68.4 µM
Method in brief: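 Luminescent ATP viability signal (CellTiter-Glo, 30 min RT) recorded after wild type DT40 cells were incubated with compounds for 40 h at 37 C/5% CO2.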

Row | Structure (SMILES) | Potency
35 | CC(C)=CCOc1c2occc2cc2ccc(=O)oc12 | 26.6 µM (active)
36 | c1ccoc1 | inactive
37 | Cc1ccccc1CCl | inactive
38 | CO[C@@H]1[C@H](OC(=O)NC(=O)CCl)CC[C@]2(CO2)[C@H]1[C@@]1(C)O[C@@H]1CC=C(C)C | 0.0006 µM (active)
39 | CCCCCCCCCC(=O)O[C@H]1CC[C@H]2[C@@H]3CCC4=CC(=O)CC[C@@H]4[C@H]3CC[C@]12C | inactive
40 | C=CCCl | inactive
41 | CCOP(=S)(Oc1ccc([N+](=O)[O-])cc1)c1ccccc1 (stereo not drawn) | inactive
42 | CC(C)N(CCC(C(N)=O)(c1ccccc1)c1ccccn1)C(C)C (stereo not drawn) | inactive
43 | Cc1cc(=O)[nH]o1 | inactive
44 | N#C/C(N)=C(/N)C#N | inactive
45 | Nc1ccc(N=Nc2ccc(-c3ccc(N=Nc4c(S(=O)(=O)O)cc5cc(S(=O)(=O)O)c(N=Nc6ccccc6)c(O)c5c4N)cc3)cc2)c(N)c1 | inactive
46 | CCOS(C)(=O)=O | inactive
47 | NNC(=O)c1cccnc1 | inactive
48 | CC(=O)[C@H]1CC[C@H]2[C@@H]3CC[C@H]4C[C@](C)(O)CC[C@]4(C)[C@H]3CC[C@]12C | inactive

Test: qHTS assay for identifying genotoxic compounds that show differential cytotoxicity against isogenic chicken DT40 cell lines with known DNA damage response pathways - Rev3 mutant cell line (AID 743014); further: nearly all actives have a fitted effect of over 55% in size; further: potency means the concentration at half of the fitted maximal effect
Conditions: chicken DT40 Rev3-/- viability, CellTiter-Glo, 40 h; series mostly up to 68.4 µM

Row | Structure (SMILES) | Potency
49 | O=C1C(Cl)C(CCl)CN1c1cccc(C(F)(F)F)c1 (stereo not drawn) | inactive
50 | NCCCNCCCN | 55.3 µM (active)
51 | OCCCBr | inactive
52 | CCOP(=S)(OCC)Oc1nc(Cl)c(Cl)cc1Cl | inactive
53 | Nc1ccc([N+](=O)[O-])cc1[N+](=O)[O-] | 53.1 µM (active)
54 | CC(C)O.CC(C)O.OCCN(CCO)CCO.OCCN(CCO)CCO.[Ti] | inactive
55 | Cc1c(F)c(F)c(COC(=O)C2C(/C=C(\Cl)C(F)(F)F)C2(C)C)c(F)c1F (stereo not drawn) | inactive
56 | COc1cc(Cl)c(OC)cc1Cl | inactive
57 | O=C(O)c1ccccc1C(=O)Nc1cccc2ccccc12 | 54.5 µM (active)
58 | Brc1ccc(Oc2ccccc2)cc1 | inactive
59 | O=C(CBr)c1ccccc1 | 61.5 µM (active)
60 | CCCN(CCC)c1c([N+](=O)[O-])cc(S(C)(=O)=O)cc1[N+](=O)[O-] | inactive
61 | CCOC(=O)COc1cc(-c2nn(C)c(OC(F)F)c2Cl)c(F)cc1Cl | inactive
62 | CCc1ccc(C(=O)NN(C(=O)c2cc(C)cc(C)c2)C(C)(C)C)cc1 | 27.3 µM (active)
63 | CCCCNP(N)(N)=S | inactive
64 | O=NN1CCNCC1 | inactive

Test: qHTS assay for identifying genotoxic compounds that show differential cytotoxicity against isogenic chicken DT40 cell lines with known DNA damage response pathways - Rad54/Ku70 mutant cell line (AID 743015); further: nearly all actives have a fitted effect of over 60% in size; further: potency means the concentration at half of the fitted maximal effect
Conditions: DT40 Rad54/Ku70 mutant viability, CellTiter-Glo, 40 h; series mostly up to 66.8 µM

Row | Structure (SMILES) | Potency
65 | O=C1C(Cl)C(CCl)CN1c1cccc(C(F)(F)F)c1 (stereo not drawn) | inactive
66 | NCCCNCCCN | 62.1 µM (active)
67 | OCCCBr | inactive
68 | CCOP(=S)(OCC)Oc1nc(Cl)c(Cl)cc1Cl | inactive
69 | Nc1ccc([N+](=O)[O-])cc1[N+](=O)[O-] | 66.8 µM (active)
70 | CC(C)O.CC(C)O.OCCN(CCO)CCO.OCCN(CCO)CCO.[Ti] | inactive
71 | c1ccoc1 | inactive
72 | Cc1ccccc1CCl | inactive
73 | CCCCCCCCCC(=O)O[C@H]1CC[C@H]2[C@@H]3CCC4=CC(=O)CC[C@@H]4[C@H]3CC[C@]12C | inactive
74 | C=CCCl | inactive
75 | CC(C)N(CCC(C(N)=O)(c1ccccc1)c1ccccn1)C(C)C (stereo not drawn) | inactive
76 | N#C/C(N)=C(/N)C#N | inactive
77 | CCOC(=O)C(Cl)C(C)=O (stereo not drawn) | inactive
78 | CC(C)(CCl)C(=O)Cl | inactive
79 | C=CC(=O)OCCCCO | 61.1 µM (active)
80 | CCOC(=O)COc1cc(-c2nn(C)c(OC(F)F)c2Cl)c(F)cc1Cl | 43.3 µM (active)
81 | COC(N)=O | inactive
82 | CCc1ccc(C(=O)NN(C(=O)c2cc(C)cc(C)c2)C(C)(C)C)cc1 | 27.3 µM (active)
83 | CCCCNP(N)(N)=S | inactive
84 | Nc1ccc(N=Nc2ccc(-c3ccc(N=Nc4c(S(=O)(=O)O)cc5cc(S(=O)(=O)O)c(N=Nc6ccccc6)c(O)c5c4N)cc3)cc2)c(N)c1 | inactive
85 | CCOS(C)(=O)=O | inactive
86 | NNC(=O)c1cccnc1 | inactive
87 | O=NN1CCNCC1 | inactive
88 | CC(=O)[C@H]1CC[C@H]2[C@@H]3CC[C@H]4C[C@](C)(O)CC[C@]4(C)[C@H]3CC[C@]12C | inactive
